Source: PubChem (National Center for Advancing Translational Sciences (NCATS))
AMA1-RON2 inh: qHTS for Inhibitors of AMA1-RON; Towards Development of Antimalarial Drug Lead: Primary Screen. AlphaScreen AMA1-biotinylated RON2 peptide binding. Potency, µM (highest dose often 58.2 µM), actives largely listed as inhibitors. 0.2% of 360,000 active; also: nearly all actives have a fitted effect of over 45% in size
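AMA1 (3D7) with his tag at 25 nM final met compounds first, then biotinylated RON2 peptide at 25 nM; detection used donor plus acceptor beads, 10 µg/mL apiece, read by AlphaScreen after 30 min at room temperature.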
LmPK inh: qHTS Assay for Inhibitors of Leishmania Mexicana Pyruvate Kinase (LmPK); Q27686; purified LmPK, Kinase-Glo ATP luminescence, 1 h; Potency, µM (highest dose often 57.5 µM), actives largely listed as inhibitors; 0.37% of 290,000 active; AID 1721, 2009
Target sequence (Q27686 whole entry, looked up): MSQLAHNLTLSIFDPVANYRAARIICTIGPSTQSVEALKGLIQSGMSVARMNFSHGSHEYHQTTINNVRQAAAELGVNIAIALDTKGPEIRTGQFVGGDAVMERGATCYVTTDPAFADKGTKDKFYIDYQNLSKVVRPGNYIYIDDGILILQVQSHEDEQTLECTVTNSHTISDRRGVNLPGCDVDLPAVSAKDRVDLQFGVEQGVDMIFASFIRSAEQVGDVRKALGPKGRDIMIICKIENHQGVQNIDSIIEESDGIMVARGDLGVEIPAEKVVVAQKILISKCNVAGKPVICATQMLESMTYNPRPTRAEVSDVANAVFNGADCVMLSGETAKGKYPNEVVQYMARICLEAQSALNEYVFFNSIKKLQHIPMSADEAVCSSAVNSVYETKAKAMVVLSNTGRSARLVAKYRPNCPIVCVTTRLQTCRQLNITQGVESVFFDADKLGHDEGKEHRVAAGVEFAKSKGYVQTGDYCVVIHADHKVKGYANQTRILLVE
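Kinase-Glo luminescence read after 1 h RT reaction of 0.1 nM LmPK with 0.5 mM PEP and 0.1 mM ADP. Activity scaled between uninhibited and enzyme-free controls.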
RE007 growth inh: qHTS Assay for Inhibitors of the HIV-1 protein Vpr | S. pombe RE007 Vpr strain, BacTiter-Glo ATP luminescence, 24 h | Potency, µM (highest dose often 92.2 µM), most hits filed as inhibitors | 0.21% of 360,000 active | AID 651644, 2012; active = well fitted falling curve with a large enough effect; inconclusive = small, poorly fitted or top-dose-only effect; inactive = no such curve, though single readings can be large or run the other way; also: nearly all actives have a fitted effect of over 50% in size
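Fission yeast RE007 carrying one integrated HIV-1 vpr copy, seeded at OD 0.01 in PMG+AL medium with 23 nL pinned compound. Grown 24 h at 30 degrees; viability read by BacTiter-Glo luminescence after 5 min.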
VACV mCherry inh: qHTS for Stage-Specific Inhibitors of Vaccinia Orthopoxvirus: mCherry Reporter Primary qHTS | AID 720579, 2013 | Vaccinia virus mCherry reporter infection, fluorescence | 0.63% of 310,000 active | Potency, µM (doses to about 36.5 µM), usual class: inhibitors; calls by dose curve; tested in A549 cells; also: nearly all actives have a fitted effect of over 35% in size
Tb PYK inh: qHTS of Trypanosoma Brucei Inhibitors; Potency, µM (doses to about 76.8 µM), usual class: inhibitors; pyruvate kinase (Trypanosoma brucei), Q57TT1; 0.12% of 410,000 active; TbPYK enzyme, Kinase-Glo Plus ATP luminescence, 45 min; also: nearly all actives have a fitted effect of over 50% in size
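Enzyme and substrate buffer are dispensed first and compound is pin-transferred. ADP at 130 uM final then starts the reaction, which runs 45 min at room temperature. Detection reagent is added for 10 min before luminescence is imaged.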
VACV Venus inh: qHTS for Stage-Specific Inhibitors of Vaccinia Orthopoxvirus: Venus Reporter Primary qHTS. Potency, µM (top dose mostly 36.5 µM), usual class: inhibitors. Vaccinia virus Venus reporter expression, fluorescence. 0.46% of 330,000 active; calls by dose curve; tested in A549 cells; also: nearly all actives have a fitted effect of over 30% in size
Of the large screens only hits and unclear results are named; the others gave an inactive call. In the library only some 1.3% were active in any assay of this set; here they are far more common. Unless noted, calls follow the shape of the dose curve; as a rule, active = well fitted curve in the direction sought with a large enough effect; inconclusive = small, poorly fitted or top-dose-only effect, or another doubt; inactive = no such curve, though single readings can be large; an effect the other way counts as inactive or inconclusive.

O=C(COc1cccc2cccnc12)N/N=C/c1ccccc1O	VACV mCherry inh 2.5µM
CCCCCCCCCCCC[n+]1ccc(C)c2ccccc21	none (no result: AMA1-RON2 inh, LmPK inh, RE007 growth inh, Tb PYK inh)
O=C(N/N=C/c1ccc[nH]1)c1ccc(COc2cccc3cccnc23)cc1	VACV mCherry inh 1.6µM, VACV Venus inh inconclusive
Oc1ccc(/C=C/c2ccc3ccccc3n2)cc1	LmPK inh 7.08µM, RE007 growth inh inconclusive, VACV mCherry inh inconclusive, Tb PYK inh inconclusive
COc1cc(C(=O)NC(c2ccccc2Cl)c2cc(Cl)c3cccnc3c2O)cc(OC)c1OC (centres undefined)	VACV mCherry inh 11.2µM (no result: AMA1-RON2 inh, LmPK inh, RE007 growth inh)
OC(COC(c1ccc(Cl)cc1)c1ccc(Cl)cc1)CN1CCN(c2ccccn2)CC1 (centres undefined)	AMA1-RON2 inh 28.2µM
Cn1cc(CNCc2cnc3ccccn23)c(-c2ccc(Oc3ccccc3)cc2)n1	AMA1-RON2 inh 28.2µM, VACV mCherry inh inconclusive
Cc1cc2c(c(-c3nc4ccccc4s3)c1)OC(CNC(=O)c1occc1C)C2 (centres undefined)	none (no result: AMA1-RON2 inh, LmPK inh, RE007 growth inh, Tb PYK inh)
COc1cc(=O)n2c(c1C(=O)NC(C)c1ccco1)CCN(Cc1ccccc1Cl)CC2 (centres undefined)	none (no result: AMA1-RON2 inh, LmPK inh, RE007 growth inh, Tb PYK inh)
COc1cc(OC)nc(-n2ncc(Br)c(Br)c2=O)n1	VACV mCherry inh inconclusive, VACV Venus inh 11.2µM
CCOC(=O)c1c(C)oc2c1c(C(c1ccncc1)N1CCOCC1)c(O)c1ccccc12 (centres undefined)	AMA1-RON2 inh inconclusive, RE007 growth inh 39.8µM (no result: VACV mCherry inh)
O=C(C1CCN(C2CC(=O)N(Cc3ccccc3)C2=O)CC1)N1CCCCCC1 (centres undefined)	RE007 growth inh inconclusive (no result: VACV mCherry inh)
O=C(C[n+]1cccc(C(=O)Nc2ccccc2)c1)c1ccccc1	none (no result: LmPK inh)
C1=C(c2ccc3c(c2)CN(Cc2cccn2-c2ncccn2)CCO3)Cc2ccccc21	none (no result: AMA1-RON2 inh, LmPK inh, RE007 growth inh, Tb PYK inh)
CCOc1ccc(N2C(=O)CC(N3CCOCC3)C2=O)cc1 (centres undefined)	none
Cc1ccc(N2CCN(c3ncccc3[N+](=O)[O-])CC2)c(C)c1	AMA1-RON2 inh 12.6µM
COc1ccc(CN2CCCC(c3nc(-c4ccncc4)ncc3-c3ccccc3C)C2)c(OC)c1 (centres undefined)	none (no result: AMA1-RON2 inh, LmPK inh, RE007 growth inh, Tb PYK inh)
CCOC(=O)c1ccc(N2C(=O)CC(N(C)CCc3ccc(OC)c(OC)c3)C2=O)cc1 (centres undefined)	RE007 growth inh 3.98µM (no result: VACV mCherry inh)
C[C@@H]1CN([C@H](C)CO)C(=O)Cc2cc(NC(=O)Nc3ccccc3)ccc2O[C@@H]1CN(C)Cc1ccc2c(c1)OCO2	VACV mCherry inh inconclusive, VACV Venus inh 28.2µM (no result: LmPK inh)
C/C(=N/NS(=O)(=O)c1ccc(C)cc1C)c1c[nH]c2ccccc12	VACV mCherry inh 5.01µM
Cc1cc(CNC(=O)c2cnn(-c3ncc4c(n3)-c3ccccc3CC4)c2C2CC2)on1	none (no result: AMA1-RON2 inh, LmPK inh, RE007 growth inh, Tb PYK inh)
Cc1cc(Cl)ccc1OCC(=O)NCC1Cc2cc(-c3cnccn3)ccc2O1 (centres undefined)	none (no result: AMA1-RON2 inh, LmPK inh, RE007 growth inh, Tb PYK inh)
CCN1/C(=C/c2ccc3ccccc3[n+]2CC)C=Cc2ccccc21	AMA1-RON2 inh inconclusive, LmPK inh 14.1µM, RE007 growth inh 22.4µM, Tb PYK inh 31.6µM (no result: VACV mCherry inh)
Brc1ccc2c(c1)C(OC1CN3CCC1CC3)c1ccccc1CS2 (centres undefined)	VACV mCherry inh inconclusive, VACV Venus inh 11µM
CCCCCCC(=O)Nc1nc(C)c(-c2csc(Nc3ccc(Cl)cc3)n2)s1	VACV mCherry inh 5.01µM, VACV Venus inh inconclusive
CCOc1ccc(C(=O)C(CN2CCOCC2)c2ccccc2)cc1 (centres undefined)	VACV mCherry inh 10µM, VACV Venus inh inconclusive
Fc1ccc(-n2nnc(-c3nccs3)n2)cc1	LmPK inh 14µM, RE007 growth inh inconclusive
OC(c1cccnc1)c1ccc2c(c1)CN(Cc1ccc(-c3ccccc3Cl)o1)CCO2 (centres undefined)	none (no result: AMA1-RON2 inh, LmPK inh, RE007 growth inh, Tb PYK inh)
C=CCN1C(=O)/C(=C/c2cccs2)C(=O)NC1=S	RE007 growth inh inconclusive, Tb PYK inh 35µM
CSc1ncccc1C(=O)N1CCOc2ccc(C(C)(O)CCn3cccn3)cc2C1 (centres undefined)	none (no result: AMA1-RON2 inh, LmPK inh, RE007 growth inh, Tb PYK inh)
Cc1nc(NC(=O)c2ccco2)sc1-c1csc(Nc2ccc(Cl)cc2)n1	VACV mCherry inh 7.94µM, VACV Venus inh inconclusive
O=C(C1CCN(C2CC(=O)N(c3cccc(Cl)c3)C2=O)CC1)N1CCCC1 (centres undefined)	RE007 growth inh 12.6µM (no result: VACV mCherry inh)
Cc1ccc(Cl)cc1Nc1nc(-c2sc(NC(=O)c3ccco3)nc2C)cs1	VACV mCherry inh inconclusive, VACV Venus inh inconclusive
CC(=O)Oc1ccc(OC(C)=O)c(SCCCCCCl)c1	LmPK inh 11µM
N=c1ncn(C2OC(CO)C(O)C2O)c2nc(Br)[nH]c12 (centres undefined)	none (no result: LmPK inh)
O=C1CC(N2CCN(S(=O)(=O)c3ccccc3F)CC2)C(=O)N1c1ccccc1F (centres undefined)	AMA1-RON2 inh 31.6µM (no result: LmPK inh, VACV mCherry inh, VACV Venus inh)
CCCCCCCCC[n+]1cccc2c3ccccc3ccc21	VACV Venus inh 11µM (no result: VACV mCherry inh)
C/C(=N/NS(=O)(=O)c1ccc(C)c(C)c1)c1c[nH]c2ccccc12	none (no result: VACV mCherry inh, VACV Venus inh)
O=C(Nc1ccc[n+](CC(=O)c2cccc3ccccc23)c1)c1ccccc1	VACV mCherry inh 16µM, VACV Venus inh inconclusive
COC1=C(C)C(=O)C2=C(C1=O)C(CO)N1C(C#N)C3CC4C(C1C2N1CCOC41)N3C (centres undefined)	VACV mCherry inh inconclusive, VACV Venus inh inconclusive (no result: LmPK inh)
COc1ccccc1C(=O)N[C@@H]1c2ccccc2C2(CCN(Cc3cccnc3)CC2)[C@H]1O	none (no result: AMA1-RON2 inh, LmPK inh, RE007 growth inh, Tb PYK inh)
C(=C\c1ccc2ccccc2n1)/c1ccccc1	LmPK inh 12.6µM, RE007 growth inh inconclusive, VACV mCherry inh 5.01µM, VACV Venus inh inconclusive
CCOC(=O)C1CCCN(C2CC(=O)N(c3ccc(C)cc3)C2=O)C1 (centres undefined)	RE007 growth inh inconclusive
CCCC(=O)NC(c1ccc(OC)c(OC)c1)c1cc(Cl)c2cccnc2c1O (centres undefined)	VACV mCherry inh 12.6µM, VACV Venus inh inconclusive
CCc1cnc2c(c1SCC(=O)N1CCCCC1)c(=O)n(C)c(=O)n2C	none (no result: AMA1-RON2 inh, LmPK inh, RE007 growth inh)
C=C(C(=O)c1ccccc1)C(C)CC(=O)c1ccccc1 (centres undefined)	VACV mCherry inh inconclusive
